The supplement of paper PMC6555819

What was measured:
Assay in all cases: PBM binding z-score (relative to random genomic background probes); higher = stronger binding; sequences stand for … in GC…GCGATTGACAGCGTAGAATGAAGG
[1] = test system: FXR:RXRa (NR concentration 270 nM, RXRa partner concentration 90 nM)
Procedure, shortened: (§1)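 Custom Agilent 4×180K protein-binding microarrays carried double-stranded probes, each with a 34-nt variable region. These regions held direct-repeat seeds, single-nucleotide variants, half-site ablations and random human genomic background sequences. Ligand-free nuclear receptor dimers were incubated on the arrays for 1 h, antibodies against each partner (one per run) detected binding, and scanned fluorescence was regression-normalized. Binding z-scores take the random background probes as reference.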

[2] = test system: LXRa:RXRa (NR concentration 270 nM, RXRa partner concentration 90 nM)
Procedure, shortened: as §1

[3] = test system: LXRa homodimer (NR concentration 270 nM)
Procedure, shortened: as §1

[4] = test system: LXRb:RXRa (NR concentration 270 nM, RXRa partner concentration 90 nM)
Procedure, shortened: as §1

[5] = test system: LXRb homodimer (NR concentration 270 nM)
Procedure, shortened: as §1

[6] = test system: PPARa:RXRa (NR concentration 270 nM, RXRa partner concentration 90 nM)
Procedure, shortened: as §1

[7] = test system: PPARg:RXRa (NR concentration 180 nM, RXRa partner concentration 90 nM)
Procedure, shortened: as §1

[8] = test system: PPARg:RXRa 270nM:90nM, anti-RXR (NR concentration 270 nM, RXRa partner concentration 90 nM)
Procedure, shortened: as §1

[9] = test system: PPARg:RXRa 30nM:10nM, anti-RXR (NR concentration 30 nM, RXRa partner concentration 10 nM)
Procedure, shortened: as §1

[10] = test system: PPARg:RXRa 90nM:30nM, anti-RXR (NR concentration 90 nM, RXRa partner concentration 30 nM)
Procedure, shortened: as §1

[11] = test system: PPARg:RXRa DBDmut IVT, anti-RXR (DBD mutation: RXRa K156A/R161A, NR concentration 270 nM, RXRa partner concentration 90 nM)
Procedure, shortened: as §1

[12] = test system: PPARg:RXRa IVT, anti-PPARg (NR concentration 270 nM, RXRa partner concentration 90 nM)
Procedure, shortened: as §1

[13] = test system: PPARg DBDmut:RXRa IVT, anti-PPARg (DBD mutation: PPARg1 K132A/R137A, NR concentration 270 nM, RXRa partner concentration 90 nM)
Procedure, shortened: as §1

[14] = test system: PPARg DBDmut IVT, anti-PPARg (DBD mutation: PPARg1 K132A/R137A, NR concentration 270 nM)
Procedure, shortened: as §1

[15] = test system: PPARg homodimer (NR concentration 180 nM)
Procedure, shortened: as §1

[16] = test system: PXR:RXRa (NR concentration 270 nM, RXRa partner concentration 90 nM)
Procedure, shortened: as §1

[17] = test system: PXR homodimer (NR concentration 270 nM)
Procedure, shortened: as §1

[18] = test system: RARa:RXR (NR concentration 270 nM, RXRa partner concentration 90 nM)
Procedure, shortened: as §1

[19] = test system: RARa homodimer (NR concentration 270 nM)
Procedure, shortened: as §1

[20] = test system: RARb:RXRa (NR concentration 270 nM, RXRa partner concentration 90 nM)
Procedure, shortened: as §1

Sequence | PBM binding z-score [1] | PBM binding z-score [2] | PBM binding z-score [3] | PBM binding z-score [4] | PBM binding z-score [5] | PBM binding z-score [6] | PBM binding z-score [7] | PBM binding z-score [8] | PBM binding z-score [9] | PBM binding z-score [10] | PBM binding z-score [11] | PBM binding z-score [12] | PBM binding z-score [13] | PBM binding z-score [14] | PBM binding z-score [15] | PBM binding z-score [16] | PBM binding z-score [17] | PBM binding z-score [18] | PBM binding z-score [19] | PBM binding z-score [20]
CCTCGGAGGACAACAGGAGGACAGAGCTGCCAGA | 0.107 | 0.0624 | -0.1 | -0.555 | -1.29 | -0.58 | 0.442 | -0.396 | -0.625 | -0.907 | -0.583 | -0.273 | -0.847 | -1.93 | -0.324 | -0.247 | -0.0933 | -0.0397 | -0.0805 | 1.09
CCGAGTAGGTAATGGGGCATTCAGGCAACGGTGA | -0.324 | -0.287 | -0.342 | -0.153 | -0.666 | 1.73 | 3.13 | 4.63 | 2.99 | 4.57 | 3.06 | 3.08 | -0.988 | -0.54 | 0.397 | -0.417 | -0.151 | -0.249 | -0.452 | 0.118
ATATGTAGGTTACACCCGGGTCATTCAGGCTATG | 2.03 | 4.01 | 1.46 | 3.12 | 0.769 | 4.84 | 6.51 | 5.36 | 3.01 | 4.69 | 7.06 | 7.68 | 2.55 | 1.68 | 1.71 | 3.62 | 1.57 | 3.89 | 0.619 | 2.35
CCGTGTAGGTTATGGGGCATTCAGGCAACGGTGA | 0.503 | 0.731 | 0.151 | 0.984 | 0.31 | 2.13 | 2.03 | 3.57 | 1.74 | 3.16 | 2.12 | 2.67 | -1.11 | -0.904 | 1.42 | 0.0818 | -0.178 | 0.761 | 0.31 | 1.33
ACTAGATGGTCAGCTGAGGTCACACACAATTCGG | 4.73 | 3.89 | 2.33 | 3.48 | 0.584 | 3.6 | 1.95 | 2.13 | 0.736 | 1.61 | 0.982 | 2.14 | 1.06 | 0.428 | 2.89 | 5.58 | 1.53 | 4.43 | 1.34 | 3.75
GCTAGCAGGCCATTTGGGTCACGCAATGACGGGC | 0.679 | 0.476 | -0.416 | 0.378 | -0.491 | 2.23 | 1.32 | 1.45 | 0.36 | 0.648 | 2.42 | 3.05 | -0.368 | -0.646 | 0.0821 | 1.13 | -0.117 | 1.88 | -0.356 | 1.91
TCTGCTAGGTCCGTTGGTCAGCTAACGAGCTGCC | -0.505 | -0.6 | -1.09 | -0.828 | -0.736 | -0.336 | -1.2 | -0.0919 | 0.802 | 0.586 | 0.439 | -0.053 | -0.86 | 0.217 | -1.34 | -0.511 | -1.26 | -0.446 | -1.4 | -0.0528
ACTAGCGGGCCAAGTTTGGGTCACTCAAACAAAG | 0.106 | -0.183 | -0.598 | 0.723 | -0.855 | 1.5 | -0.111 | 0.168 | -0.66 | 0.126 | 0.418 | 0.997 | -0.878 | -0.789 | 0.424 | 0.722 | -0.623 | 1.51 | -1.37 | 1.64
GCTTACGGGTCAATGGTTATAGCATGAATAGAAT | 4.8 | 2.75 | -0.289 | 2.89 | 0.196 | 4.78 | 4.3 | 4.54 | 1.86 | 3.57 | 3.66 | 3.16 | 0.504 | 0.889 | 1.06 | 2.21 | 0.167 | 3.03 | 0.149 | 3.43
GCTAGTTCGTCAGTAAAAGGTCACACACCGGTCG | 3.31 | 4.47 | 4.75 | 4.05 | 0.683 | 4.56 | 1.96 | 3.56 | 1.55 | 3.22 | 0.269 | 1.84 | 0.221 | 0.516 | 5.83 | 5.56 | 1.64 | 6.4 | 3.07 | 4.08
ATACGTAGGTTAAGGGTCATTCAGGTTGGTTCGC | 5.1 | 4.98 | 2.92 | 4.46 | 1.03 | 5.41 | 7.56 | 7.6 | 6.33 | 8.26 | 1.41 | 3.8 | 0.783 | 0.775 | 3.98 | 5.7 | 2.65 | 6.55 | 2.24 | 3.7
GGAACGACGGCATTCGAGTTGATAGCATGGCGAT | -0.557 | -0.773 | -0.583 | -0.948 | -1.04 | -0.735 | 0.532 | -0.612 | -0.766 | -0.917 | -0.236 | -0.897 | -0.871 | -0.489 | -1.13 | -0.589 | -0.529 | -0.766 | -0.761 | -1.24
TCGAGTAGGCTACCAATGGGGCATTCAGCTTTCT | -0.523 | -0.102 | -1.06 | -0.127 | -1.18 | 0.0161 | -0.358 | 0.198 | 1.19 | 0.625 | 1.55 | 0.414 | -0.67 | -1.72 | -1.23 | -0.438 | -0.888 | -0.72 | -1.3 | -0.208
TCTATTAGCTGAAGGGCAACCGACGAGTCCGTTT | -0.0805 | 0.244 | -0.393 | 0.444 | -0.429 | 0.629 | 0.0411 | 1.66 | 2.6 | 2.2 | 1.6 | 0.162 | 0.664 | 0.466 | -0.169 | 0.472 | 0.237 | 0.362 | -0.62 | 1.29
